Screening data as filed in PubChem BioAssay.
Rows were chosen to be rich in hits. Some 2.1% of all compounds tested hit in one or more screens of this group.
EP2 mod: EP2 receptor (human) modulation; actives 0.83% (n = 260,000); induction, % at 25 µM; AID 940; EP2-expressing cells, cAMP HTRF FRET, PGE2 co-stimulation;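 active means compounds whose cAMP rise, as percent of the full-agonist control response, exceeds 60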;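 further: rat C6 glioma line stably carrying human EP2 under a CMV promoter; the protocol text gives 20 µM as final concentration; 100% = response of wells given 1 µM PGE2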
Target sequence (P43116 whole entry, looked up): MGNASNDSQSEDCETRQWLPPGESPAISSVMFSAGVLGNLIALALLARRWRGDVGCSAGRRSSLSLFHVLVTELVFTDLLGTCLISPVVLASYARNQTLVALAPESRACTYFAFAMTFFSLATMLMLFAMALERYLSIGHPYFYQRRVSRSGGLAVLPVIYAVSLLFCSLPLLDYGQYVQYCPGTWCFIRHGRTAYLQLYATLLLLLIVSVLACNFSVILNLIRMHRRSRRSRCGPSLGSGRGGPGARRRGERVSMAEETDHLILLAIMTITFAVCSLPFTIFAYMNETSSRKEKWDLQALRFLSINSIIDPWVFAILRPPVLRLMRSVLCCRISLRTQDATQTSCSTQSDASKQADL
PGE2 EP2 inh: EP2 receptor (human) inhibition; P43116; C6 glioma cells expressing human EP2, cAMP TR-FRET; cells stimulated with saturating PGE2; inhibition, % at 25 µM; actives 0.52% (n = 260,000); AID 1422;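 active means percent inhibition above 40 after rounding to a whole number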;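 further: rat C6 glioma host cells with rolipram phosphodiesterase inhibitor present; the protocol text gives 20 µM as final concentration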
CHT inh: inhibits the human high affinity choline transporter; CHT-expressing cells, membrane potential dye, choline response; stronger effect = lower value; B-score at 10 µM; actives 0.86% (n = 310,000);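 active means B-score over 3 SD under the library average, and starting fluorescence ratio not unusually high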;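 further: choline stimulus applied at its EC90 after an EC20 pre-addition; B-score computed on integrated fluorescence ratio after choline addition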
CHT allo act: allosterically activates the human high affinity choline transporter | Q9GZV3 | CHT-expressing cells, membrane potential dye, choline EC20; stronger effect = higher value; LV-AA mutant CHT in HEK293 cells | B-score at 10 µM | actives 0.49% (n = 310,000);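 active means initial fluorescence not abnormally high and integrated response B-score, plate-corrected, over 3 SD above library mean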
CHT activ conf: confirmation of human choline transporter (CHT) activators | shares compounds with CHT allo act | CHT-expressing cells, membrane potential dye fluorescence (FDSS); % of choline EC20–EC90 response window; HEK293 expressing CHT LV-AA mutant; choline added at its EC20 | activation, % at 10 µM | actives 91% (n = 2,500) | AID 504833;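 active means primary screen active, with duplicate mean activation above negative control mean plus 3 SD, cut at about 11% in these data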
HEK293 MP dye: activity in parental HEK293 cells lacking CHT | shares compounds with CHT allo act | membrane potential dye fluorescence (FDSS); measured after EC20 choline addition | ratio readout change at 10 µM, hits read low | actives 62% (n = 2,500) | AID 623908;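 active means duplicate-averaged ratio beyond 3 SD from buffer wells, up or down, though filed actives are nearly all decreases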
Active calls of the source: *.

Cc1ccc(-n2cc(CNCCCn3ccnc3C)c(-c3ccc(F)cc3)n2)cc1 was read as EP2 mod -30, PGE2 EP2 inh 8, CHT inh inactive, CHT allo act inactive, CHT activ conf 32* and HEK293 MP dye -32*.
For COc1ccc(NC(=O)c2sc3nc4cc5c(cc4cc3c2N)OCCO5)c(OC)c1 the results were EP2 mod -37 and PGE2 EP2 inh 14.
O=C1COc2ccc(S(=O)(=O)N3CCCC3)cc2N1 was read as CHT inh inactive and CHT allo act inactive.
Screening COCCn1c(Cc2ccccc2)nnc1SCc1ccc([N+](=O)[O-])cc1 returned EP2 mod -13, PGE2 EP2 inh 5, CHT inh inactive, CHT allo act inactive, CHT activ conf 21* and HEK293 MP dye inactive.
`COc1ccc(C(=O)C[n+]2cc(Br)cc3ccccc32)cc1[N+](=O)[O-]` gave CHT inh inactive, CHT allo act inactive, CHT activ conf 31* and HEK293 MP dye -38*.
CN(Cc1ccccc1)C(=O)[C@H]1C[C@@H](c2ccco2)NS(=O)(=O)N1C was read as EP2 mod -59.
`O=c1c2c(-c3cccs3)csc2ncn1-n1cccc1` gave EP2 mod -23, PGE2 EP2 inh 8, CHT inh inactive and CHT allo act inactive.
Screening N#CC1=C(N)Oc2cc(N)ccc2C1c1cccc(Br)c1 (stereo unspecified) returned CHT inh inactive, CHT allo act inactive, CHT activ conf 34* and HEK293 MP dye inactive.
Screening Cc1ccccc1Nc1nc(N)c2ccccc2n1 returned EP2 mod -43, PGE2 EP2 inh 8, CHT inh inactive, CHT allo act 6.8*, CHT activ conf 11* and HEK293 MP dye -44*.
CC[n+]1ccc(C[n+]2ccccc2)c2ccccc21 was read as EP2 mod 23, PGE2 EP2 inh 2, CHT inh inactive, CHT allo act 11*, CHT activ conf 85* and HEK293 MP dye -87*.
For CC(Oc1ccc2c3c(c(=O)oc2c1)CCCC3)C(=O)NCC1CCC(C(=O)O)CC1 (stereo unspecified) the results were CHT inh inactive and CHT allo act inactive.
CCOC(=O)c1c(-c2ccccc2)csc1NC(=O)CSc1nncs1 was read as EP2 mod 50, PGE2 EP2 inh 8, CHT inh inactive, CHT allo act inactive, CHT activ conf 28* and HEK293 MP dye inactive.
NNC(=O)c1cc(-c2ccc(Cl)cc2)n[nH]1 was read as EP2 mod -68 and PGE2 EP2 inh 9.
`Cc1ccc(NC(=O)c2cccs2)cc1NC(=O)c1ccc(F)cc1` gave CHT inh inactive and CHT allo act inactive.
Screening CC(C)(C)c1cc(C(F)(F)F)c(C#N)c(SCC(N)=O)n1 returned EP2 mod -3 and PGE2 EP2 inh 5.
For CCOC(=O)C1=C(c2ccccc2)NC(=O)NC1c1ccc(O)c(Cl)c1 (stereo unspecified) the results were CHT inh inactive, CHT allo act 30*, CHT activ conf 198* and HEK293 MP dye inactive.
Screening CN(C)c1cc(NC(=O)CN2CCOCC2)c2ccccc2n1 returned EP2 mod -1, CHT inh inactive, CHT allo act 6.7*, CHT activ conf 33* and HEK293 MP dye -45*.
Nc1nc(Nc2ccccc2)nc2ccccc12 was read as EP2 mod -21, PGE2 EP2 inh 7, CHT inh inactive, CHT allo act inactive, CHT activ conf 37* and HEK293 MP dye -66*.
Cc1cc(C)n(-c2nc(SCCN(C)C)c3c4c(sc3n2)COC(C)(C)C4)n1 was read as EP2 mod 10, PGE2 EP2 inh 7, CHT inh inactive, CHT allo act inactive, CHT activ conf 41* and HEK293 MP dye -45*.
For Cc1ccc2nc(NCCNC(=O)C(C)C)c(C)cc2c1 the results were EP2 mod 13 and PGE2 EP2 inh 11.
`CC(=O)Nc1ccc(NC(=O)CSc2nc(C(C)C)nc3sc4c(c23)CCC(C)C4)cc1` (stereo unspecified) gave EP2 mod -4 and PGE2 EP2 inh 9.
`Cc1cccc(-c2sc(Nc3ccccc3)n[n+]2-c2ccc(F)cc2)c1` gave CHT inh inactive, CHT allo act 8.9*, CHT activ conf 52* and HEK293 MP dye inactive.
For COc1ccc(C(=O)N(CCc2ccccc2)Cc2ccccc2)c(OC)n1 the results were CHT inh inactive, CHT allo act 10*, CHT activ conf 14* and HEK293 MP dye inactive.
Screening COc1ccc(C(=O)N2CCN(C)C(=O)[C@@H]2C)cc1OC1CCN(C(C)C)CC1 returned CHT inh inactive and CHT allo act inactive.
C=CCn1nc(-c2ccccc2)c(N2CCCCC2)cc1=O was read as EP2 mod -11, PGE2 EP2 inh 1, CHT inh inactive and CHT allo act inactive.
Screening COc1cc(Cn2ccnc2)c(OC)cc1Cn1ccnc1 returned EP2 mod 2, PGE2 EP2 inh 9, CHT inh inactive, CHT allo act 13*, CHT activ conf 81* and HEK293 MP dye -83*.
`CC(=O)Nc1ccc(Nc2cc(C)nc3ccc(C)cc23)cc1` gave EP2 mod -70 and PGE2 EP2 inh 5.
For C/C(=N\NC(=O)c1ccccc1)c1cccc(Br)c1 the results were EP2 mod -47, PGE2 EP2 inh 5, CHT inh inactive, CHT allo act inactive, CHT activ conf 5 and HEK293 MP dye inactive.
For COc1ccc(C2=CSC3=NCCN23)cc1F the results were EP2 mod -1, PGE2 EP2 inh 8, CHT inh inactive, CHT allo act 7.2*, CHT activ conf 47* and HEK293 MP dye -55*.
For CCc1nn(CC(=O)NCCc2ccccc2)c(=O)c2cc3occc3n12 the results were EP2 mod -11 and PGE2 EP2 inh 10.
Cc1cc(NS(=O)(=O)c2ccc(NC(=O)C(C(C)C)N3C(=O)c4ccccc4C3=O)cc2)nc(C)n1 (stereo unspecified) was read as EP2 mod 6, PGE2 EP2 inh 2, CHT inh inactive and CHT allo act inactive.
For COc1ccc(Br)cc1CN(C)C(=O)c1ccccc1OCc1c(C)noc1C the results were CHT inh inactive, CHT allo act inactive, CHT activ conf 38* and HEK293 MP dye inactive.
`O=C(COc1ccc(Br)cc1CNC1CCCC1)Nc1ccccc1` gave EP2 mod -25, PGE2 EP2 inh 11, CHT inh inactive, CHT allo act inactive, CHT activ conf 7 and HEK293 MP dye inactive.
